Source: the supplement of paper PMC11732987, “Enantioselective OTUD7B fragment discovery through chemoproteomics screening and high-throughput optimisation” (Communications Chemistry, 2025)

Legend:
Test in all cases: log2 ratio of Biotin-Ahx-Ub-VS probe labelling (fragment/DMSO); higher = less target engagement (more negative = stronger competition), active = hit call of the paper (q ≤ 0.05, log2 ratio ≤ -1)
Details in all cases: compound concentration: 200 uM; treatment time: 3 h
USP42 = biological target: T1, USP42 (UniProt Q9H9J4)
T1 sequence (whole entry): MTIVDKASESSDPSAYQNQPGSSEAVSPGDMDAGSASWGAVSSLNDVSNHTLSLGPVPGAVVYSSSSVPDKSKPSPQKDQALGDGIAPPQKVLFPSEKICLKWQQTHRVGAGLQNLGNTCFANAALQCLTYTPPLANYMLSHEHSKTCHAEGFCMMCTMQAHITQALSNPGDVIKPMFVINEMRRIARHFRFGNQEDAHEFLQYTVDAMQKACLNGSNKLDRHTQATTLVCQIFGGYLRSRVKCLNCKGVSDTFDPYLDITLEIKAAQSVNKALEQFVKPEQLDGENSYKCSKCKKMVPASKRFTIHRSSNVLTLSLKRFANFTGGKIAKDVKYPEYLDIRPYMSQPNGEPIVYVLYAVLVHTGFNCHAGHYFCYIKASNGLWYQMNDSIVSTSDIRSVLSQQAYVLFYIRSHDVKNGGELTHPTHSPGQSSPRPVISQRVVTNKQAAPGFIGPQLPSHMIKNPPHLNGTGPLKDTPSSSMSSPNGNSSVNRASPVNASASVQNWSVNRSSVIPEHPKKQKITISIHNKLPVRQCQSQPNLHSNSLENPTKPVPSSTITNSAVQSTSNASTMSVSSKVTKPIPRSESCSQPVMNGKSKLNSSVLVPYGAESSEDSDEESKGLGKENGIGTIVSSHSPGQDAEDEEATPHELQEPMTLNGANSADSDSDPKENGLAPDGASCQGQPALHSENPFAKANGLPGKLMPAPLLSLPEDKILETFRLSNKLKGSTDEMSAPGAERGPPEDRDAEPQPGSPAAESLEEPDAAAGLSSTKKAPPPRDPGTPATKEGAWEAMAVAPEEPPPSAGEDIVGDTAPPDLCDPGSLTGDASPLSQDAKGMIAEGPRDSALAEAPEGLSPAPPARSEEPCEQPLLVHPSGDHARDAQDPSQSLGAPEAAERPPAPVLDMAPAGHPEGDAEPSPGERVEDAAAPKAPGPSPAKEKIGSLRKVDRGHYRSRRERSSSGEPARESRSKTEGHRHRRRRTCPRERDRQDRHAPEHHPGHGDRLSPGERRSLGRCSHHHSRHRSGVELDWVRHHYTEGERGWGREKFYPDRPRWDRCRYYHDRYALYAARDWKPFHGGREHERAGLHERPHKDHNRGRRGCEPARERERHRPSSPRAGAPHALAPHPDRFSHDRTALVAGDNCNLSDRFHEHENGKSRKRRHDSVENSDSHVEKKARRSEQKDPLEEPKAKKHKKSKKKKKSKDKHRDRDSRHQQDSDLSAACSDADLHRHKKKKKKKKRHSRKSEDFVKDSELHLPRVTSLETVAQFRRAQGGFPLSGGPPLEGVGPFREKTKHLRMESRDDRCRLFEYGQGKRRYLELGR
Outline: (§1)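 HEK293T lysate, 495 µg per sample in Tris/CHAPS/IGEPAL buffer with protease inhibitors, was treated in triplicate with fragment at 200 µM or vehicle for 3 h and then with Biotin-Ahx-Ub-VS at 0.5 µM final for 1 h. Labelled DUBs were NeutrAvidin-enriched, digested with LysC and trypsin, and run by diaPASEF LC-MS/MS. Spectronaut label-free quantities were global-median-normalised, and values are average log2 fragment/vehicle ratios by unpaired t-test on proteins with ≥2 unique peptides.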

USP46 = USP46 (UniProt P62068)
Sequence of USP46 (P62068 whole entry): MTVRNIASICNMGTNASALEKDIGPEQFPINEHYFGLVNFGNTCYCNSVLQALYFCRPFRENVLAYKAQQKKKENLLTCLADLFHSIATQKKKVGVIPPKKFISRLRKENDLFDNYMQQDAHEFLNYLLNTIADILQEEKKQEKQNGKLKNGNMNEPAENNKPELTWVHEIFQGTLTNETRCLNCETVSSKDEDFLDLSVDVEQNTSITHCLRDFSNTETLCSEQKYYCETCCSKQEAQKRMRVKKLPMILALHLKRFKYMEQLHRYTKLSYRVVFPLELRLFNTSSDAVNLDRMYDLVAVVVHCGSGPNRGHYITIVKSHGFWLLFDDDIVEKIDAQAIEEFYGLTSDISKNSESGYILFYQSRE
Outline: as §1

USP47 = biological target: T2, USP47 (UniProt Q96K76)
T2 sequence (whole entry): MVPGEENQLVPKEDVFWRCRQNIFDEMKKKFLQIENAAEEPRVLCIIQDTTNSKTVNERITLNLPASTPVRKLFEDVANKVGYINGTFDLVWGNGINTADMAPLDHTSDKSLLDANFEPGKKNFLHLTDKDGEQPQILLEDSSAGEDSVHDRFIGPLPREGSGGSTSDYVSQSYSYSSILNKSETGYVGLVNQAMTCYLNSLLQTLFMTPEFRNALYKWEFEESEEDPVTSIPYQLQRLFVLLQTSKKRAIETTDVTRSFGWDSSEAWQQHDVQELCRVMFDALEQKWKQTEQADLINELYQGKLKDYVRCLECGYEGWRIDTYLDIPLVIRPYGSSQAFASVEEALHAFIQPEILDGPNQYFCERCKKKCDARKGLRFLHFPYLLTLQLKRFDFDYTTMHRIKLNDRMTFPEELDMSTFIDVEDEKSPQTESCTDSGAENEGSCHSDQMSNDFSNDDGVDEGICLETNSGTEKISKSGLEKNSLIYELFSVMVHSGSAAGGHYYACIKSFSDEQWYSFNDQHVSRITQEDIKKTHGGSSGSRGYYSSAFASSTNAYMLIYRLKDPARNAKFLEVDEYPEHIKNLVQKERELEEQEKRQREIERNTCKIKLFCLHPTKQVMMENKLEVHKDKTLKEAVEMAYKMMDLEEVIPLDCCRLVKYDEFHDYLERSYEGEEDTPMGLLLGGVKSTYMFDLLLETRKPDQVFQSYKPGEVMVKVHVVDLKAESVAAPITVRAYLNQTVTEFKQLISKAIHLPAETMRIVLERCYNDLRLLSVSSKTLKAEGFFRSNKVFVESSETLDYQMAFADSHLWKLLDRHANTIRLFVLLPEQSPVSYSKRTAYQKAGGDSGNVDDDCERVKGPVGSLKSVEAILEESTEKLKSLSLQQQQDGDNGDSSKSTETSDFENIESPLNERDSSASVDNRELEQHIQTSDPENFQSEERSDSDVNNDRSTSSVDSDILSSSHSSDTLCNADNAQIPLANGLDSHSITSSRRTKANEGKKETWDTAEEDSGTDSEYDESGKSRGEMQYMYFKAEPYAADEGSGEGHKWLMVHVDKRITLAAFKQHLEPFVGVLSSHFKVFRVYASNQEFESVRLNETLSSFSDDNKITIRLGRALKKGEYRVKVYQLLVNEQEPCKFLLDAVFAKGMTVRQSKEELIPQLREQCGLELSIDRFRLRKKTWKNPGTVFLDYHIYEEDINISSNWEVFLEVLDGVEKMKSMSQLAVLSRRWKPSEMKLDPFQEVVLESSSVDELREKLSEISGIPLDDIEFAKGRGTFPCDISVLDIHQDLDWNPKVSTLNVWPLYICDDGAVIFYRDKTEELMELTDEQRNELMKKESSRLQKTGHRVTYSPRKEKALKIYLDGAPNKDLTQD
Outline: as §1

USP48 = biological target: T3, USP48 (UniProt Q86UV5)
T3 sequence (whole entry): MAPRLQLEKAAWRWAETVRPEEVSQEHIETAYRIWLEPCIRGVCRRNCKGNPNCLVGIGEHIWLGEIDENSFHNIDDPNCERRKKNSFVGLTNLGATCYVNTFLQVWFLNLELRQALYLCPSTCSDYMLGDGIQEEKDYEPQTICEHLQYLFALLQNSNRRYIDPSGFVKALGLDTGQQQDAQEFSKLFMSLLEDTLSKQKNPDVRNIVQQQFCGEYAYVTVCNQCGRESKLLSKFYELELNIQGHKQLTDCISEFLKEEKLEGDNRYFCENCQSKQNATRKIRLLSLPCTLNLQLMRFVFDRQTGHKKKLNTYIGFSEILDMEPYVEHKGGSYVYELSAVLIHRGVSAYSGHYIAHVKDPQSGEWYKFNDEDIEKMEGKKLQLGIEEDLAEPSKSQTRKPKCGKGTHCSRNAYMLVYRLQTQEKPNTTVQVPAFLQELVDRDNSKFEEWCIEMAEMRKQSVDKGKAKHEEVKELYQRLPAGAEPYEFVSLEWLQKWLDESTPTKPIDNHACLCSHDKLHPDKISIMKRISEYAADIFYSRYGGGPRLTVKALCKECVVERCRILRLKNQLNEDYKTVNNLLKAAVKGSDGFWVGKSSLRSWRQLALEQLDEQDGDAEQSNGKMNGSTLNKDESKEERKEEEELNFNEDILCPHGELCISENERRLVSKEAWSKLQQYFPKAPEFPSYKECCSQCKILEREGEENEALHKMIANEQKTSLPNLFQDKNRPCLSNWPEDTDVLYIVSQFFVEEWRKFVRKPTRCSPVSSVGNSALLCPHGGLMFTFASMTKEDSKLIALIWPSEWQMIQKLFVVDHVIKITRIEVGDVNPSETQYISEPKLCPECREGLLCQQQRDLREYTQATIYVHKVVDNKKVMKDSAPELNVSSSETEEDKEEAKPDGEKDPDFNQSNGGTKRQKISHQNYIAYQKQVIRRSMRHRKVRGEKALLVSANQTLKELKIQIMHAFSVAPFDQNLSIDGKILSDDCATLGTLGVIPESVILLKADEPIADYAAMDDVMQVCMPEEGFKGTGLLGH
Outline: as §1

USP5 = biological target: T4, USP5 (UniProt P45974)
T4 sequence (whole entry): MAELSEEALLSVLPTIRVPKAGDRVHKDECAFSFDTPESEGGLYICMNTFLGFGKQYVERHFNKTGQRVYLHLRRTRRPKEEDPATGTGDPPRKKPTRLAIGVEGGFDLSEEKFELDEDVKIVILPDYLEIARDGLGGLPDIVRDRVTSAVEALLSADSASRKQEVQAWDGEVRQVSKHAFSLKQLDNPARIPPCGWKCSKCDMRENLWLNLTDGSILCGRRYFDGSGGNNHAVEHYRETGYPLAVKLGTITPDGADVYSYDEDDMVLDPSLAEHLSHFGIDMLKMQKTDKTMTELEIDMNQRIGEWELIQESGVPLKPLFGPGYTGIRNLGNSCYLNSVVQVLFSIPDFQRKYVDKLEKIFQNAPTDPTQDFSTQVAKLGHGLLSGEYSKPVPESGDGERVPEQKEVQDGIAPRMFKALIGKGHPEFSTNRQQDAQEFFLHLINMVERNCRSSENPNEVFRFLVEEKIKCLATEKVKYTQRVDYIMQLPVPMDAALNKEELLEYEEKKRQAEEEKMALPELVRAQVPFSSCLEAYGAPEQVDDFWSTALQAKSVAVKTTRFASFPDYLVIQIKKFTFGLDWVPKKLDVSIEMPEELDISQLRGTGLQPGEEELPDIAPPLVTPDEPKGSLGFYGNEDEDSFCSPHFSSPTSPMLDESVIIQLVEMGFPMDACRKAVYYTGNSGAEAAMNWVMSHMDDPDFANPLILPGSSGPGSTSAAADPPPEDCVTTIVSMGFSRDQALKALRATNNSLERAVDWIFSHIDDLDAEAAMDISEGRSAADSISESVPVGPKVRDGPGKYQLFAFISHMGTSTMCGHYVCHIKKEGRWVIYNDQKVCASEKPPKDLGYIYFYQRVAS
Outline: as §1

USP54 = USP54 (UniProt Q70EL1)
Outline: as §1

USP7 = USP7 (UniProt Q93009)
Sequence of USP7 (Q93009 whole entry, looked up): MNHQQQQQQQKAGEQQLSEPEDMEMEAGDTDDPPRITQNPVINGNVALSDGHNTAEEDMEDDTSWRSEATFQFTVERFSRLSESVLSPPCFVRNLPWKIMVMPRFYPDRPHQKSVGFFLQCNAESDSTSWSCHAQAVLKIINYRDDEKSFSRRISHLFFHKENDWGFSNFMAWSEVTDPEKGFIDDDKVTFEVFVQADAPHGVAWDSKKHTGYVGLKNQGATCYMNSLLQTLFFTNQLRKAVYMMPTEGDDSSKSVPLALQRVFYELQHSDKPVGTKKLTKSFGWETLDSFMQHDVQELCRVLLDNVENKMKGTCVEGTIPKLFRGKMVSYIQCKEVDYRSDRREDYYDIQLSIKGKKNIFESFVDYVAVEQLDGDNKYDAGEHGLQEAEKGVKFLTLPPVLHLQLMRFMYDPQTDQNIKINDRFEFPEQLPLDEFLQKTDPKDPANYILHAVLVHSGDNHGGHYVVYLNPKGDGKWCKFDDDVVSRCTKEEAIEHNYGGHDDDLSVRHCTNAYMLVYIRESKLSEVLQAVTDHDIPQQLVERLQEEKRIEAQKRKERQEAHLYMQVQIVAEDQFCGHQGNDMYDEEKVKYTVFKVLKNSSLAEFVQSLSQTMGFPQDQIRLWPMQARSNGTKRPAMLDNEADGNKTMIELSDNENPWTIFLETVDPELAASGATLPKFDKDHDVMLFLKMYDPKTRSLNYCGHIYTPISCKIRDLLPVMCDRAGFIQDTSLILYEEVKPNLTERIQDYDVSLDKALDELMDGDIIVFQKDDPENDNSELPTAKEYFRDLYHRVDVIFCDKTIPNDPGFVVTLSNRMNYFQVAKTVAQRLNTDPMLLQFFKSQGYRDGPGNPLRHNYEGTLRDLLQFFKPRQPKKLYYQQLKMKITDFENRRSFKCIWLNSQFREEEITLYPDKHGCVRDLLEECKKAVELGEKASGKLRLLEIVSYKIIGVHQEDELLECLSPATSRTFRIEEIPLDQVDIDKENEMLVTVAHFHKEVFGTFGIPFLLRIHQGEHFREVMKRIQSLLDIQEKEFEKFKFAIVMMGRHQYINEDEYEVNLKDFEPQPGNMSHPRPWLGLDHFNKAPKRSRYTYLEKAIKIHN
Outline: as §1

USP8 = biological target: T5, USP8 (UniProt P40818)
T5 sequence (whole entry): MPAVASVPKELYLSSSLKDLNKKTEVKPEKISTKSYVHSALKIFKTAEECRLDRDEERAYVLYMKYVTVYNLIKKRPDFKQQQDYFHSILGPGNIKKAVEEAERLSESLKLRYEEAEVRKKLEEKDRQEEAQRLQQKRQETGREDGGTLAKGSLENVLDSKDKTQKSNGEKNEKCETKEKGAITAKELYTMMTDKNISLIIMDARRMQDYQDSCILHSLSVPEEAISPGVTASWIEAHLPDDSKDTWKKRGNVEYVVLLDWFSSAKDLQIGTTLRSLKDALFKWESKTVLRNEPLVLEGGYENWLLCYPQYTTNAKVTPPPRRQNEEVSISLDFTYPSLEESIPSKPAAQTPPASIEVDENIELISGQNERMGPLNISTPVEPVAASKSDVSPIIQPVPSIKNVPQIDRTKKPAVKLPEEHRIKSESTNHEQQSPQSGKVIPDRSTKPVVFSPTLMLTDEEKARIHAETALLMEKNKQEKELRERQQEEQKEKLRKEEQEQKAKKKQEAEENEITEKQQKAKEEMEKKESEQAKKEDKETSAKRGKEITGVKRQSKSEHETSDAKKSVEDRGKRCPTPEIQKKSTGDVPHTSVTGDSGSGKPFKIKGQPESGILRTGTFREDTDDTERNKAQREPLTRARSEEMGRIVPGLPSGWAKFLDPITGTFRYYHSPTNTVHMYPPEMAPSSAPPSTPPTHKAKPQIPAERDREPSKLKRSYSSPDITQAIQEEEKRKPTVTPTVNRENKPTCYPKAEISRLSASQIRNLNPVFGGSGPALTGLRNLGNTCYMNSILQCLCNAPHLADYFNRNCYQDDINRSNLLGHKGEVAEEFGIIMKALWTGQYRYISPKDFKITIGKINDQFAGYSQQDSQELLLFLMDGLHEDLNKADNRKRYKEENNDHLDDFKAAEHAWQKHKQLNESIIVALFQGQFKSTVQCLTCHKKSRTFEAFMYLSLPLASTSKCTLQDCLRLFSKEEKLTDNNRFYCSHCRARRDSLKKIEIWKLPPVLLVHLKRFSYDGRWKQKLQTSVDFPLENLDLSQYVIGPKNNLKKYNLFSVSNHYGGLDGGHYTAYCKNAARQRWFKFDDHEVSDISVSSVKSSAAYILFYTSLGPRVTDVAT
Outline: as §1

USP9X = USP9X (UniProt Q93008)
Sequence of USP9X (Q93008 whole entry): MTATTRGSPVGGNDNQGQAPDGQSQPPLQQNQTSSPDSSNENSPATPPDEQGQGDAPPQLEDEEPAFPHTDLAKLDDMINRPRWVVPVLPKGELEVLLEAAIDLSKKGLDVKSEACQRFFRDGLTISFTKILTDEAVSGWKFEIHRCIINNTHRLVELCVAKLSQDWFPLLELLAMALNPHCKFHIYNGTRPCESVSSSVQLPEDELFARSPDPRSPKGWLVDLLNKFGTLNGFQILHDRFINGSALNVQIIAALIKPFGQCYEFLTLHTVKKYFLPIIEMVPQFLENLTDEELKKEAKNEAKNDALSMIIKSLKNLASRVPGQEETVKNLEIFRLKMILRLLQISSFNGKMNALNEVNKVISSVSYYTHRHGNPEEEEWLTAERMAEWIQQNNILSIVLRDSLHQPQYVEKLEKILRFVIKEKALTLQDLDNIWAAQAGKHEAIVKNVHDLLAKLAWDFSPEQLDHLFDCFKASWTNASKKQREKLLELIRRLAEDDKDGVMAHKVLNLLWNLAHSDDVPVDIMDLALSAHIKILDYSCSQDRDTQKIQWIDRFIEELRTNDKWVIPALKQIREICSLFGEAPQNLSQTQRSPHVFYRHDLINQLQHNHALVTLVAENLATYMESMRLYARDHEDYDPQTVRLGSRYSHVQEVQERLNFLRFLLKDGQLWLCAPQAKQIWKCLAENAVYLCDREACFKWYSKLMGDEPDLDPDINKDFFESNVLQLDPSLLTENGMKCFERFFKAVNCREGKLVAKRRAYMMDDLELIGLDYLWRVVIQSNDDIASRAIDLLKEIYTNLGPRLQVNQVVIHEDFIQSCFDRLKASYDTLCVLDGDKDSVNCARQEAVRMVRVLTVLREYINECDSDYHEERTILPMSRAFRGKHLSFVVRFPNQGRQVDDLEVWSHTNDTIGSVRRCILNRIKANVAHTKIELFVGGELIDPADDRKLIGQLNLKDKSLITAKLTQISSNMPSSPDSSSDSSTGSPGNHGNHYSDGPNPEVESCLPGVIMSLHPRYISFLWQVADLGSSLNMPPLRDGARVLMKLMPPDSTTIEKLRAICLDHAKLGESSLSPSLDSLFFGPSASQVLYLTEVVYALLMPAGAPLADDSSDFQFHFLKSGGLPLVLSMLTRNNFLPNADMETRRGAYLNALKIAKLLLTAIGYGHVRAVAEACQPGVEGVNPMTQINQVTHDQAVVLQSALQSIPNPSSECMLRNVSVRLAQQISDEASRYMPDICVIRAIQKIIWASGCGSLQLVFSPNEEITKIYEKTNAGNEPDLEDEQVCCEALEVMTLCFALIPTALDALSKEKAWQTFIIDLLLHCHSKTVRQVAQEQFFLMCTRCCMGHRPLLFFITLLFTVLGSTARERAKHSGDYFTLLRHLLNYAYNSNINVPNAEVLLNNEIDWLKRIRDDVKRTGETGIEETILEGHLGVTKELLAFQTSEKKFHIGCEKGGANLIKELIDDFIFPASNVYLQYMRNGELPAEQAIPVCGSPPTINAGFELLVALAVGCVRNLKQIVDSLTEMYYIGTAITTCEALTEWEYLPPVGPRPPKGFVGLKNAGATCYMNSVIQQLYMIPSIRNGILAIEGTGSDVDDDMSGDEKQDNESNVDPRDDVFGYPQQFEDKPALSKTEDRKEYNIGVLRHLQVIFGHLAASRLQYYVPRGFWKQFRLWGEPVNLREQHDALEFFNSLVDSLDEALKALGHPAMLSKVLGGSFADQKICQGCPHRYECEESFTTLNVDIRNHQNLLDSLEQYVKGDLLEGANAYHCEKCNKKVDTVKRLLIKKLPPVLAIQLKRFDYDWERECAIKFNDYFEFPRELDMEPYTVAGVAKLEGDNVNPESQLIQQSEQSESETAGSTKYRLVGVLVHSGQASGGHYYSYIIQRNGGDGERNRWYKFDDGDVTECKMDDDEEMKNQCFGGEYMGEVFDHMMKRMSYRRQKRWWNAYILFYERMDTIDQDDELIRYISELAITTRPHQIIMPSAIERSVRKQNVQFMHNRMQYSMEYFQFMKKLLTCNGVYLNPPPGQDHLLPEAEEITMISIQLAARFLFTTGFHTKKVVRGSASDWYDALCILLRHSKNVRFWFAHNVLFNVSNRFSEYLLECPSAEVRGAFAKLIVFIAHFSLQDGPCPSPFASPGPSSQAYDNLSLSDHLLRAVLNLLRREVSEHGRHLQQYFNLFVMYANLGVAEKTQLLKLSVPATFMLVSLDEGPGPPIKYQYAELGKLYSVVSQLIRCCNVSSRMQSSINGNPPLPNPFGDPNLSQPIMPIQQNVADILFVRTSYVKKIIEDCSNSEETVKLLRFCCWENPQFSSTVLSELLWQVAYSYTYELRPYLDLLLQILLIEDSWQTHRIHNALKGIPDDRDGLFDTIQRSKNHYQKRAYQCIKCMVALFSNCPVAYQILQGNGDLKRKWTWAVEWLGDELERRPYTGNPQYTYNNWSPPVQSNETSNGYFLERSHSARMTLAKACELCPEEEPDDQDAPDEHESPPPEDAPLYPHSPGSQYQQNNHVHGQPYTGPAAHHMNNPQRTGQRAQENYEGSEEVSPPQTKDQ
Outline: as §1

UniProt O00487 = biological target: UniProt O00487
Sequence of UniProt O00487 (O00487 whole entry): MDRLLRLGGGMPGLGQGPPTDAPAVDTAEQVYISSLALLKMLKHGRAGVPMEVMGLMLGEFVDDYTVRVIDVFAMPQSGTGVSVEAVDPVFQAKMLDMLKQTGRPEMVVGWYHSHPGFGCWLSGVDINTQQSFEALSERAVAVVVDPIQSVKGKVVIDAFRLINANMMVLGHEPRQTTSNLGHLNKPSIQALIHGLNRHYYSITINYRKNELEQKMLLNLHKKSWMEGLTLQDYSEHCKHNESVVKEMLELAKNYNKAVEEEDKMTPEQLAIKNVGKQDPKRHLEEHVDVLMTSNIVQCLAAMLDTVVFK
Outline: as §1

Measured: log2 ratio of Biotin-Ahx-Ub-VS probe labelling

O=C(CCl)NCc1ccc(N2CCOCC2)c(F)c1
inactive: USP42 0.396 | USP46 0.00295 | USP47 0.00631 | USP48 0.132 | USP5 0.372 | USP54 0.657 | USP7 -0.046 | USP8 0.129 | USP9X -0.078 | UniProt O00487 0.0665
